Laboratory results published in PubChem BioAssay (EPA / NIEHS).
Calls of active or inactive are those of the source. How the source made its calls: active means hit-call score of the fitted dose curve at least 0.9, where 1 is the maximum; inactive means score below 0.9.

What was measured:
[1] = ATG_CRE_CIS: Attagene CIS-FACTORIAL HepG2 Assay for human cAMP Responsive Element (CRE) binding protein 3 (AID 2282926); conditions: HepG2 CRE cis-reporter, Attagene multiplexed mRNA; actives raise or lower the signal
How it was run: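 Induced reporter mRNA from a CRE cis element, measured in HepG2 among many multiplexed units at 24 h. Detection used RT-PCR plus capillary electrophoresis of fluorescent fragments; DMSO served as negative control.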

[2] = target: CCAAT/enhancer-binding protein beta (Homo sapiens) (UniProt P17676); assay: ATG_C_EBP_CIS: Attagene CIS-FACTORIAL HepG2 Assay for human CCAAT/Enhancer Binding Protein (C/EBP) beta (AID 2282927); conditions: HepG2 Attagene cis-factorial transcription factor reporter; actives raise or lower the signal
How it was run: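 Changes in reporter mRNA, rather than exogenous chimeric receptor activity, reflect native C/EBP signalling in transfected HepG2 cells dosed for 24 h; transcripts are detected by RT-PCR and capillary electrophoresis.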

[3] = ATG_CMV_CIS: Attagene CIS-FACTORIAL HepG2 Assay for human CMV (Internal Marker) (AID 2282928); conditions: HepG2 CMV promoter reporter, transcription factor profiling; actives raise or lower the signal;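 further: endpoint acts as a background internal control marker rather than a target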
How it was run: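 Readout: fluorescent reporter cDNA fragments separated by capillary electrophoresis after RT-PCR and HpaI cut. Cells: HepG2 carrying transfected cis-promoter reporter constructs, dosed 24 h. Endpoint serves as background internal-marker control, fit bidirectionally versus DMSO.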

[4] = ATG_DR4_LXR_CIS: Attagene CIS-FACTORIAL HepG2 Assay for human Liver X Receptor (LXR), DR4 submotif (AID 2282929); conditions: HepG2 Attagene DR4 cis-reporter, mRNA transcription; actives raise or lower the signal
How it was run: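 Cells were transfected with multiple reporter transcription units, exposed to chemicals for 24 hours, then lysed for RNA. Reporter mRNA induction was measured by RT-PCR with capillary electrophoresis detection and fitted in both directions relative to DMSO.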

[5] = target: Aryl hydrocarbon receptor (Homo sapiens) (UniProt P35869); assay: ATG_Ahr_CIS: Attagene CIS-FACTORIAL HepG2 Assay for human Aryl Hydrocarbon Receptor (Ahr) (AID 2282930); conditions: HepG2 AhR cis-factorial reporter transcription; actives raise or lower the signal
How it was run: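 HepG2, transient MRTU (cis) transfection, 24 h exposure. RNA → cDNA → PCR → 6-FAM primer extension → HpaI 2 h 37 C → CE. Fit: bidirectional, DMSO baseline.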

[6] = ATG_AP_1_CIS: Attagene CIS-FACTORIAL HepG2 Assay for human Activator Protein 1 (AP-1) (AID 2282931); conditions: HepG2 Attagene cis-factorial AP-1 reporter mRNA; actives raise or lower the signal
How it was run: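 Endogenous transcription-factor activity in human HepG2 liver cells is read through a cis-promoter reporter transcript, sampled 24 h after dosing. Detection uses RT-PCR with capillary electrophoresis; values come from bidirectional fitting relative to DMSO.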

[7] = ATG_AP_2_CIS: Attagene CIS-FACTORIAL HepG2 Assay for human Activator Protein 2 (AP-2) (AID 2282932); conditions: HepG2 AP-2 cis-reporter, Attagene transcription factor profiling; actives raise or lower the signal
How it was run: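 Transiently transfected HepG2 cells are exposed to chemical for 24 h. Reporter transcripts are then measured as fluorescence following RT-PCR and capillary separation, and gain- or loss-of-signal is fitted relative to DMSO.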

[8] = ATG_BRE_CIS: Attagene CIS-FACTORIAL HepG2 Assay for human Bone Morphogenetic Protein (BMP) Response Element (BRE) (AID 2282933); conditions: HepG2 BMP response element reporter, Attagene transcription factor profiling; actives raise or lower the signal
How it was run: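 A HepG2 multiplex reporter system measured inducible reporter mRNA 24 h post-dosing. Detection: RT-PCR, 6-FAM primer extension, HpaI digestion, capillary electrophoresis. Activity fitted bidirectionally relative to DMSO.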

[9] = target: Transcription factor E2F1 (Homo sapiens) (UniProt Q01094); assay: ATG_E2F_CIS: Attagene CIS-FACTORIAL HepG2 Assay for human E2F Transcription Factor 1 (AID 2282935); conditions: HepG2 Attagene cis-reporter, E2F reporter RNA transcripts; actives raise or lower the signal
How it was run: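 Fluorescent RT-PCR products, digested with HpaI for 2 h at 37 C, are separated by capillary electrophoresis. Source RNA comes from transfected HepG2 cultures treated for 24 h.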

[10] = ATG_E_Box_CIS: Attagene CIS-FACTORIAL HepG2 Assay for human Enhancer Box (E-box) (AID 2282936); conditions: HepG2 E-box cis-reporter transcription, actives raise or lower the signal
How it was run: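 Fluorescent reporter fragments separated by capillary electrophoresis gave the signal; mRNA came from HepG2 cells transfected with cis-element reporters and treated 24 h. Curves fitted bidirectionally relative to DMSO controls.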

[11] = ATG_M_61_CIS: Attagene CIS-FACTORIAL HepG2 Assay for M61 Transcription Factor (Internal Marker) (AID 2282937); conditions: HepG2 Attagene CIS-FACTORIAL M61 internal marker reporter; actives raise or lower the signal
How it was run: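 Cells were transfected with reporter units under cis-regulatory promoters, treated with chemicals for 24 h, then lysed for RNA. Reporter transcripts were quantified by RT-PCR and capillary electrophoresis, and activity was fitted bidirectionally against DMSO.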

[12] = ATG_EGR_CIS: Attagene CIS-FACTORIAL HepG2 Assay for human Early Growth Response 1 (EGR1) (AID 2282938); conditions: HepG2 Attagene CIS-FACTORIAL EGR reporter mRNA; actives raise or lower the signal
How it was run: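 Endogenous TF activity in HepG2 liver cells was gauged through cis-promoter reporter constructs transiently transfected. After 24 h dosing, reporter mRNA was quantified by RT-PCR and capillary electrophoresis, and curves fitted in both directions versus DMSO.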

[13] = ATG_M_19_CIS: Attagene CIS-FACTORIAL HepG2 Assay for M19 Transcription Factor (Internal Marker) (AID 2282939); conditions: HepG2 Attagene CIS-FACTORIAL M19 internal marker reporter; actives raise or lower the signal
How it was run: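 Chemical-treated HepG2 (24 h) with MRTU constructs; reporter transcripts detected by fluorescent RT-PCR fragment analysis on capillary electrophoresis. Internal background marker, DMSO as baseline.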

[14] = ATG_ERE_CIS: Attagene CIS-FACTORIAL HepG2 Assay for Estrogen Response Element (ERE) (AID 2282940); conditions: HepG2 ERE cis-reporter, Attagene RNA transcript; actives raise or lower the signal
How it was run: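 Human liver cells (HepG2) bearing transiently transfected, promoter-regulated reporter units were exposed 24 h. Reporter mRNA induction was detected by capillary electrophoresis of labelled RT-PCR products and fitted bidirectionally to DMSO.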

[15] = ATG_Ets_CIS: Attagene CIS-FACTORIAL HepG2 Assay for human Erythroblast Transformation Specific (ETS) (AID 2282941); conditions: HepG2 ETS cis-reporter transcription, actives raise or lower the signal
How it was run: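 RT-PCR/capillary electrophoresis fluorescence read-out of reporter mRNA; HepG2 transient multi-reporter transfection; 24 h compound exposure; gain or loss of signal fitted bidirectionally relative to DMSO.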

[16] = target: Hepatocyte nuclear factor 3-beta (Homo sapiens) (UniProt Q9Y261); assay: ATG_FoxA2_CIS: Attagene CIS-FACTORIAL HepG2 Assay for human Forkhead box A2 (FOXA2) (AID 2282942); conditions: HepG2 cis-reporter transcription factor activity, 24 h; actives raise or lower the signal
How it was run: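 Endogenous transcription factor activity was read in HepG2 cells carrying transiently transfected cis-promoter reporter units. After 24 h dosing, reporter mRNA was quantified by RT-PCR and capillary electrophoresis, and values fitted bidirectionally versus DMSO.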

[17] = ATG_FoxO_CIS: Attagene CIS-FACTORIAL HepG2 Assay for human Forkhead box O (FoxO) (AID 2282943); conditions: HepG2 Attagene cis-reporter, FoxO element, mRNA; actives raise or lower the signal
How it was run: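 Human hepatoma HepG2 cells carry transiently introduced reporter transcription units controlled by cis promoter elements. Chemical treatment lasted 24 h, and mRNA signal was compared with DMSO.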

[18] = ATG_GATA_CIS: Attagene CIS-FACTORIAL HepG2 Assay for human GATA Binding Protein (AID 2282944); conditions: HepG2 GATA cis-element reporter, Attagene multiplex mRNA; actives raise or lower the signal
How it was run: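 Transfected cis-reporter HepG2 cells were treated with chemicals for 24 hours. Total RNA was then converted to cDNA, amplified with reporter-specific primers and analysed by fluorescent capillary electrophoresis, using DMSO-treated wells as baseline.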

[19] = ATG_GLI_CIS: Attagene CIS-FACTORIAL HepG2 Assay for human Zinc Finger Protein GLI1 (AID 2282945); conditions: HepG2, Attagene cis-factorial reporter mRNA, GLI element; actives raise or lower the signal
How it was run: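 Bidirectional curve fits relative to DMSO, using reporter mRNA levels from RT-PCR plus capillary electrophoresis. Cells were HepG2 transiently carrying cis-regulated reporter constructs, harvested 24 h after dosing.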

[20] = target: Retinoic acid receptor alpha (Homo sapiens) (UniProt P10276); assay: ATG_DR5_RAR_CIS: Attagene CIS-FACTORIAL HepG2 Assay for human Retinoic Acid Receptor Alpha (RARE), DR5 submotif (AID 2282934); conditions: HepG2 Attagene cis-factorial RARE DR5 reporter, mRNA; actives raise or lower the signal
How it was run: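 HepG2, transient cis-reporter transfection, 24 h exposure. mRNA readout: RT-PCR, FAM label, HpaI cut, capillary electrophoresis. DMSO baseline, gain/loss fitting.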

Measured: outcome

Sequence of Aryl hydrocarbon receptor (Homo sapiens) (P35869 whole entry, looked up): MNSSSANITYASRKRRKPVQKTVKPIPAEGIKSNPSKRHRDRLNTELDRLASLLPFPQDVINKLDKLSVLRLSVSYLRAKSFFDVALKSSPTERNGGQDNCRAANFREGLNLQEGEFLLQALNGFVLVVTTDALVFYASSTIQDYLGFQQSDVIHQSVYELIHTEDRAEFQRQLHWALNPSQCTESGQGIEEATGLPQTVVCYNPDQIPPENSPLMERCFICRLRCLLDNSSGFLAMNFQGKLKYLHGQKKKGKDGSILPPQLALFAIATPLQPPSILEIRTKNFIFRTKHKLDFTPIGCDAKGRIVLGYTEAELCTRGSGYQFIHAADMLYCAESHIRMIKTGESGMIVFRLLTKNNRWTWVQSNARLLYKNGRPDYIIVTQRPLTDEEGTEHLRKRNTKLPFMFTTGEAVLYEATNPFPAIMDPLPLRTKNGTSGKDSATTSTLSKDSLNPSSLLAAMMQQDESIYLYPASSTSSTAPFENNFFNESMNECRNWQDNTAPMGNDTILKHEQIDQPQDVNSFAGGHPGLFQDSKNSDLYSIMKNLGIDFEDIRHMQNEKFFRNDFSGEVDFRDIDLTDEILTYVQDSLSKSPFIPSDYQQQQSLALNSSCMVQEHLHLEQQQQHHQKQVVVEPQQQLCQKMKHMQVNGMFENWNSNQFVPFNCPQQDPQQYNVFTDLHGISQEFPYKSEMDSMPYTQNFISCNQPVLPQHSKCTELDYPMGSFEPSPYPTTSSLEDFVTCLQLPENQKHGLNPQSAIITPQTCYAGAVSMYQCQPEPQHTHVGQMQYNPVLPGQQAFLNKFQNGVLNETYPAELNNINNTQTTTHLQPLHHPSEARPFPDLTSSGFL
Sequence of Hepatocyte nuclear factor 3-beta (Homo sapiens) (Q9Y261 whole entry, looked up): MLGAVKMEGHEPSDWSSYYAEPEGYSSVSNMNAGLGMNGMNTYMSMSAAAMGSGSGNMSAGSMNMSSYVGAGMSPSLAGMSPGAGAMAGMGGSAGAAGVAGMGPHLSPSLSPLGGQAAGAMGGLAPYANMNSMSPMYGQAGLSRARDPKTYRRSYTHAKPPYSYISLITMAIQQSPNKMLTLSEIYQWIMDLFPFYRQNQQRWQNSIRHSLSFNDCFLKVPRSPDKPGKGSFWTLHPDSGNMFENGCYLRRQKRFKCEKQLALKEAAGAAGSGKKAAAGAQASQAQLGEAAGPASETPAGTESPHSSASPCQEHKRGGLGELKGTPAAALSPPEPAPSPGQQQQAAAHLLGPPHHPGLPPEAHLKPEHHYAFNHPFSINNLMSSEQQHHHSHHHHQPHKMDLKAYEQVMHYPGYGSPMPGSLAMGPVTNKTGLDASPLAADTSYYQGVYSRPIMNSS
Sequence of CCAAT/enhancer-binding protein beta (Homo sapiens) (P17676 whole entry, looked up): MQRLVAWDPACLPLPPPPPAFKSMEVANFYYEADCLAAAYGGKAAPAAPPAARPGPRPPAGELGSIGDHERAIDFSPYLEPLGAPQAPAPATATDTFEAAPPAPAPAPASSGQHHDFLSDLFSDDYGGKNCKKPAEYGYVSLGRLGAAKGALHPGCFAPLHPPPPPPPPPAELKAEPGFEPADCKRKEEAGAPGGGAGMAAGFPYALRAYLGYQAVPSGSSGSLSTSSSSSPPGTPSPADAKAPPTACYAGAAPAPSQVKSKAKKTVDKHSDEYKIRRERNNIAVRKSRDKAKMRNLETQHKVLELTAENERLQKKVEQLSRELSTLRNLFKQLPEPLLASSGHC
Sequence of Transcription factor E2F1 (Homo sapiens) (Q01094 whole entry, looked up): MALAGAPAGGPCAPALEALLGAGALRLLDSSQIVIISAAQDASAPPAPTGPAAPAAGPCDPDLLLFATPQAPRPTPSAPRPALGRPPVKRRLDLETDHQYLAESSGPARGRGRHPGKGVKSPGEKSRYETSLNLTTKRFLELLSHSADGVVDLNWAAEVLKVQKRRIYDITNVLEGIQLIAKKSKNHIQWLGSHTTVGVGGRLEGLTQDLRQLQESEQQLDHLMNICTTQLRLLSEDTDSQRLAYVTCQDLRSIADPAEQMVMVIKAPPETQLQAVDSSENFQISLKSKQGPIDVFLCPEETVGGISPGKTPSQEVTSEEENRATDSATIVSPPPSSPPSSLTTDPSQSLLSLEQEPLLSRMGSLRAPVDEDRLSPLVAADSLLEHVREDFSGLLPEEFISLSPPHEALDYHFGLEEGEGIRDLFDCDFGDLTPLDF
Sequence of Retinoic acid receptor alpha (Homo sapiens) (P10276 whole entry, looked up): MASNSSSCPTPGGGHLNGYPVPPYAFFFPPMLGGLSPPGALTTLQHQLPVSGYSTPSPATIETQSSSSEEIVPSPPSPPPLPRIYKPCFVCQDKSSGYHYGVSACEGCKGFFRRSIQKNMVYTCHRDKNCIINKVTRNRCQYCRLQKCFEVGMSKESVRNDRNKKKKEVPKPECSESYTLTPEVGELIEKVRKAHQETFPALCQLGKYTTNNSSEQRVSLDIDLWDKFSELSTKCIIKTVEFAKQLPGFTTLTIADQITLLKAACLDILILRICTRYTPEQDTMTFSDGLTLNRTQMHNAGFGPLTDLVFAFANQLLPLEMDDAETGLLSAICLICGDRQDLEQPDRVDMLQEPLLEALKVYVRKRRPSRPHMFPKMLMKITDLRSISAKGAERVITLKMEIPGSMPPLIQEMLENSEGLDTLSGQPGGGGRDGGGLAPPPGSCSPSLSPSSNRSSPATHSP

CCN(CC)c1ccc(C(=O)c2ccccc2C(=O)O)c(O)c1
inactive: [1] | [2] | [3] | [4] | [5] | [6] | [7] | [8] | [9] | [10] | [11] | [12] | [13] | [14] | [15] | [16] | [17] | [18] | [19]

CN1C(=O)N(C)C(O)C1O (stereo unspecified)
inactive: [1] | [2] | [3] | [4] | [5] | [6] | [7] | [8] | [9] | [10] | [11] | [12] | [13] | [14] | [17] | [18] | [19]

Cc1cc(C)c(C)c(C)c1
inactive: [1] | [2] | [3] | [4] | [5] | [6] | [7] | [8] | [9] | [10] | [11] | [12] | [13] | [14] | [15] | [16] | [17] | [18] | [19]

O=C1C=CC(=O)O1
inactive: [1] | [2] | [3] | [4] | [5] | [6] | [7] | [8] | [9] | [10] | [11] | [12] | [13] | [14] | [15] | [16] | [17] | [19]

CCCOC(=O)CCCCC(=O)OCCC
inactive: [1] | [2] | [3] | [4] | [5] | [6] | [7] | [8] | [9] | [10] | [11] | [12] | [13] | [14] | [15] | [16] | [17] | [19]

S=C(NC1CCCCC1)NC1CCCCC1
inactive: [1] | [2] | [3] | [4] | [5] | [6] | [7] | [20] | [9] | [10] | [11] | [12] | [13] | [14] | [15] | [17] | [18] | [19]

CC(=O)NS(=O)(=O)c1ccc(N)cc1
inactive: [1] | [2] | [3] | [4] | [5] | [6] | [7] | [8] | [9] | [10] | [11] | [12] | [13] | [14] | [15] | [16] | [17] | [19]

CCCNC(=O)NS(=O)(=O)c1ccc(Cl)cc1
inactive: [1] | [2] | [3] | [4] | [5] | [6] | [7] | [20] | [9] | [10] | [11] | [12] | [13] | [14] | [15] | [16] | [17] | [18] | [19]
